The text below walks through data of ChEMBL document CHEMBL1961873, “Compounds: GSK PKIS; Assays: Nanosyn kinase panel” (2012).

The target in assay [1] is T1, Tyrosine-protein kinase ITK/TSK (Homo sapiens) (UniProt Q08881).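 Also: values are mean percent inhibition of ITK from the GSK PKIS screen.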
T1 sequence (whole entry): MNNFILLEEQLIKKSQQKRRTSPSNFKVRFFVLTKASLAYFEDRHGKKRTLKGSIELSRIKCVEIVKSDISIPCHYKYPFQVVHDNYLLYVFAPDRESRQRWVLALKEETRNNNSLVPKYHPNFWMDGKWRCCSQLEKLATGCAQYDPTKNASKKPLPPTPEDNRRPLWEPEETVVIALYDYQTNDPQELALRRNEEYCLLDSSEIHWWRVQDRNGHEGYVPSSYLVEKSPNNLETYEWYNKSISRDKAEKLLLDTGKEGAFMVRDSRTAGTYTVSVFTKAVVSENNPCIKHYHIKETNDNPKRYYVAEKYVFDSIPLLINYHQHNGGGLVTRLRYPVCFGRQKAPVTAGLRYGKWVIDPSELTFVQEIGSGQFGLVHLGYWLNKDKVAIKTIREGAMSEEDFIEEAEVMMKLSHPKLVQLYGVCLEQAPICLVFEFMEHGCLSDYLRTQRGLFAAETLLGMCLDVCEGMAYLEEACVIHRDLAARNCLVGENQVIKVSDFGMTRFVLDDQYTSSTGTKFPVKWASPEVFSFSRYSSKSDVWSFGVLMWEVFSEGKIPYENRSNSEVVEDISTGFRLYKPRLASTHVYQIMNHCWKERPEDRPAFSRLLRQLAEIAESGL
The following applies: at 1 µM.

Assay [2] deals with Tyrosine-protein kinase JAK1 (Homo sapiens) (UniProt P23458). The following applies: at 0.1 µM.
Sequence of Tyrosine-protein kinase JAK1 (Homo sapiens) (P23458 whole entry): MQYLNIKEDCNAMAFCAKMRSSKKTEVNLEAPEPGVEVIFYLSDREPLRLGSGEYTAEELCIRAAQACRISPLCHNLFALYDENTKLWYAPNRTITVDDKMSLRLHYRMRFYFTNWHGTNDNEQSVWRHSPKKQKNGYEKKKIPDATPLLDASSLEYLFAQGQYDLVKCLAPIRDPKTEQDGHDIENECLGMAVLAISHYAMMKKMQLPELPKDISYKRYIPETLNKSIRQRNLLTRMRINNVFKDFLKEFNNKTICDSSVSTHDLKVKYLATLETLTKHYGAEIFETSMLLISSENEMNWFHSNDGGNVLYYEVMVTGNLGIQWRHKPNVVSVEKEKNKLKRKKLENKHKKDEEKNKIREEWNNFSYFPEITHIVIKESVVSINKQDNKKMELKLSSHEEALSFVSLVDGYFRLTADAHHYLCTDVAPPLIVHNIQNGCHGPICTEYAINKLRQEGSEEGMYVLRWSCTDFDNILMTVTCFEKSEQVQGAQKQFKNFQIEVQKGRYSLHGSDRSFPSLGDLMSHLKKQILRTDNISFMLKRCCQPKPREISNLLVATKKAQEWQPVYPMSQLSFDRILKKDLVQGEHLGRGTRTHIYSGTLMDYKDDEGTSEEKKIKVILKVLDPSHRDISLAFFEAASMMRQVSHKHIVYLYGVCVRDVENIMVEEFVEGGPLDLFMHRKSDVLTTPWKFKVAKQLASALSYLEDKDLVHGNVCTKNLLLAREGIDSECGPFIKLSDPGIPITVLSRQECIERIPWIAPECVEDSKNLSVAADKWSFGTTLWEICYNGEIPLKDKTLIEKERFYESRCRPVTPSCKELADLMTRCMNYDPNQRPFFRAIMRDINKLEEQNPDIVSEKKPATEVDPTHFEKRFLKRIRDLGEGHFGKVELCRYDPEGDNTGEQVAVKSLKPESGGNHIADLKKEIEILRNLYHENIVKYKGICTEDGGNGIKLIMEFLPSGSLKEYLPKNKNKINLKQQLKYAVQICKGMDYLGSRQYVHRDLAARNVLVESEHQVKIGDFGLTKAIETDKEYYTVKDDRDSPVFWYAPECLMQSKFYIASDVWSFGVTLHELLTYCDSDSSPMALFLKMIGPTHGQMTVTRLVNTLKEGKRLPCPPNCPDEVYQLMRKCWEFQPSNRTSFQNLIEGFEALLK
For assay [3] the target is unchanged. As to conditions: at 1 µM.
The target of assay [4] is Tyrosine-protein kinase JAK2 (Homo sapiens) (UniProt O60674). As to conditions: at 0.1 µM.
Sequence of Tyrosine-protein kinase JAK2 (Homo sapiens) (O60674 whole entry): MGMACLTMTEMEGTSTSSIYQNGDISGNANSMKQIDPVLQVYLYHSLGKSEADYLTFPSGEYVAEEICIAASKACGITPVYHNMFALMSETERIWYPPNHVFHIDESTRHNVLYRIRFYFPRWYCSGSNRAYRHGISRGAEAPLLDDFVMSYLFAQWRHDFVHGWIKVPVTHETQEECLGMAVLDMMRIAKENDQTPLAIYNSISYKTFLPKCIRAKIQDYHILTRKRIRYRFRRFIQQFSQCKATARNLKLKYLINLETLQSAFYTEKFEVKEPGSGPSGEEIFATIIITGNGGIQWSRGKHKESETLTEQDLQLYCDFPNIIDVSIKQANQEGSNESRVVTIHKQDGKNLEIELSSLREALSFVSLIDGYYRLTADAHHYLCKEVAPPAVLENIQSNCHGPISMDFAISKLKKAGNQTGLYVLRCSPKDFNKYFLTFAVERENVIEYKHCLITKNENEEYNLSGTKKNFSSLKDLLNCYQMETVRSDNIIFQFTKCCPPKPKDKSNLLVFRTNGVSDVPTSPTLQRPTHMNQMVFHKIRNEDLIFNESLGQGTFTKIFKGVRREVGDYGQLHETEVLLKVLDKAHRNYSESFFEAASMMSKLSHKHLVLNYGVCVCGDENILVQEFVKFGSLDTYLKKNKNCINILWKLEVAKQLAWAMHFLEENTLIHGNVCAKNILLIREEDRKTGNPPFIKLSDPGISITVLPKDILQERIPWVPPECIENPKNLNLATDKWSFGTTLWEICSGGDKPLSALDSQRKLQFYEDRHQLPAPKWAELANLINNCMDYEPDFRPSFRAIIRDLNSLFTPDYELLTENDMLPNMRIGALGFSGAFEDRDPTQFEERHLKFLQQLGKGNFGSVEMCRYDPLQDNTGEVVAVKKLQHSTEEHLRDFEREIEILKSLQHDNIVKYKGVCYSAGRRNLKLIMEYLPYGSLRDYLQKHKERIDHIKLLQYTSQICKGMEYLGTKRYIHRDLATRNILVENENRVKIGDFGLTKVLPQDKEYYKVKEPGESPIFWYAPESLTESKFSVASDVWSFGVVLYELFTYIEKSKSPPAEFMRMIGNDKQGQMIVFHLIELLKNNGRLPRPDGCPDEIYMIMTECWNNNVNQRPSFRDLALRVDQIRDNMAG
Assay [5] has the same target. As to conditions: at 1 µM.
Assay [6] deals with T2, Tyrosine-protein kinase JAK3 (Homo sapiens) (UniProt P52333).
T2 sequence (whole entry): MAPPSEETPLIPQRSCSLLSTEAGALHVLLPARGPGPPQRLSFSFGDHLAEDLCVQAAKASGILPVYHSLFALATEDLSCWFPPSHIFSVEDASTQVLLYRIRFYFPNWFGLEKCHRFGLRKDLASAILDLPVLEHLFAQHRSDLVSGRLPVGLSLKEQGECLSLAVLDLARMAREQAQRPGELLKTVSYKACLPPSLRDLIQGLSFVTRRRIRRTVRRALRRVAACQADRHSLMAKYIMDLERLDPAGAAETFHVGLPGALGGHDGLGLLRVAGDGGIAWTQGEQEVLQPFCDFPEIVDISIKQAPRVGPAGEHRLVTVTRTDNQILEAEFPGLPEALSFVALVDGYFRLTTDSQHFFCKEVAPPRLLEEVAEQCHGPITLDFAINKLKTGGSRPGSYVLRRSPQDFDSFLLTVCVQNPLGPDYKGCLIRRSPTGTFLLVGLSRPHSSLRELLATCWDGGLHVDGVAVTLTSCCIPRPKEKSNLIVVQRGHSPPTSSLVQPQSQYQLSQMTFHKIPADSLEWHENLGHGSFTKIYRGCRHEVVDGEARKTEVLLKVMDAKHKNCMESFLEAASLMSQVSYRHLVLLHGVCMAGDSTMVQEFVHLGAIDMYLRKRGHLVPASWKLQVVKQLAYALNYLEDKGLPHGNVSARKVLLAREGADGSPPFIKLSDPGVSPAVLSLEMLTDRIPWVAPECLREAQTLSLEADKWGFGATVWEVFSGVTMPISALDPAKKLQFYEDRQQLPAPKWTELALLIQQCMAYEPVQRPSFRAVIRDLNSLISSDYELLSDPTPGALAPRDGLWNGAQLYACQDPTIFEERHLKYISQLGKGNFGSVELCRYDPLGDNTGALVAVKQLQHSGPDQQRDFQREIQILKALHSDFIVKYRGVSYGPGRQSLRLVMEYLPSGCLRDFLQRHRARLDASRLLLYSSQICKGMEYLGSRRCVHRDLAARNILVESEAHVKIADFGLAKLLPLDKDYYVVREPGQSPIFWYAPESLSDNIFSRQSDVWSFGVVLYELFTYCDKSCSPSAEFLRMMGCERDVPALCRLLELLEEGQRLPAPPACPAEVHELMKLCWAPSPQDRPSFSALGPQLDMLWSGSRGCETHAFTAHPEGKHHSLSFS
The following applies: at 0.1 µM.

The target in assay [7] is T2, Tyrosine-protein kinase JAK3 (Homo sapiens). As to conditions: at 1 µM.
Assay [8] deals with Vascular endothelial growth factor receptor 2 (Homo sapiens) (UniProt P35968). The following applies: at 0.1 µM.
Sequence of Vascular endothelial growth factor receptor 2 (Homo sapiens) (P35968 whole entry): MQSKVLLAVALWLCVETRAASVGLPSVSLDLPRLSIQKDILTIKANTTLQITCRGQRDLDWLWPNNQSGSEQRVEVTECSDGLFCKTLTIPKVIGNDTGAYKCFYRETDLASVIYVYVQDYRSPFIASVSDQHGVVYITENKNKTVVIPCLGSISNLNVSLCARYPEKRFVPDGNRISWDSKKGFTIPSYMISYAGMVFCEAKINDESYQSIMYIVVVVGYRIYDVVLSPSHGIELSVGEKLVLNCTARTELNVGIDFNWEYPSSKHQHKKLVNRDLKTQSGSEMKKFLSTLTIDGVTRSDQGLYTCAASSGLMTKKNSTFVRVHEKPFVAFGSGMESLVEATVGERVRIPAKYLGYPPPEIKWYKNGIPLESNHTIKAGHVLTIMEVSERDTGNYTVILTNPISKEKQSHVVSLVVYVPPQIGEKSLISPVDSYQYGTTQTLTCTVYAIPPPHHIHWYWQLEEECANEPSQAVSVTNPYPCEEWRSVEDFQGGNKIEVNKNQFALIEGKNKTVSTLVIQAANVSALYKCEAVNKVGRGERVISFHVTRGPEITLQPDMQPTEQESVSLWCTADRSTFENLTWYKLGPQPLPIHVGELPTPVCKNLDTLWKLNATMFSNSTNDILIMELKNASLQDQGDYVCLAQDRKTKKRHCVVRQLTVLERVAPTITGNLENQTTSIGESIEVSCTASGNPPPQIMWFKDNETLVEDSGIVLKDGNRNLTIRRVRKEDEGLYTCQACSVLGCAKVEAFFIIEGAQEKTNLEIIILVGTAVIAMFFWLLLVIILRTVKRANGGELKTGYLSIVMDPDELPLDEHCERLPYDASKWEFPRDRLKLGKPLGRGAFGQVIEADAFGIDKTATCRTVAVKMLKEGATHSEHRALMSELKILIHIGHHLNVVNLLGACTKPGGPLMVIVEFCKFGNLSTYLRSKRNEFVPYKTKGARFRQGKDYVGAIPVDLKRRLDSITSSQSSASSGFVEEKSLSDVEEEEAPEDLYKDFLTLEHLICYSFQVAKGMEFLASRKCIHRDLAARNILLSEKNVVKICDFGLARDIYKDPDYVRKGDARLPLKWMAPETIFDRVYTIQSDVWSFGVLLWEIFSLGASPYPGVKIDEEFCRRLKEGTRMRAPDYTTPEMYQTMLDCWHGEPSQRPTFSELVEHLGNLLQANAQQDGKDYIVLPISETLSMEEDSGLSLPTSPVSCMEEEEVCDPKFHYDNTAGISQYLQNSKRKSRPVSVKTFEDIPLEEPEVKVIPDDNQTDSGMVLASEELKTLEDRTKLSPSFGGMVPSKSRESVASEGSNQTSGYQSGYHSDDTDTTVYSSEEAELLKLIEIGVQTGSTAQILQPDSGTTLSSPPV
For assay [9] the target is unchanged. The following applies: at 1 µM.
The target of assay [10] is Mast/stem cell growth factor receptor Kit (Homo sapiens) (UniProt P10721). The following applies: at 0.1 µM.
Sequence of Mast/stem cell growth factor receptor Kit (Homo sapiens) (P10721 whole entry): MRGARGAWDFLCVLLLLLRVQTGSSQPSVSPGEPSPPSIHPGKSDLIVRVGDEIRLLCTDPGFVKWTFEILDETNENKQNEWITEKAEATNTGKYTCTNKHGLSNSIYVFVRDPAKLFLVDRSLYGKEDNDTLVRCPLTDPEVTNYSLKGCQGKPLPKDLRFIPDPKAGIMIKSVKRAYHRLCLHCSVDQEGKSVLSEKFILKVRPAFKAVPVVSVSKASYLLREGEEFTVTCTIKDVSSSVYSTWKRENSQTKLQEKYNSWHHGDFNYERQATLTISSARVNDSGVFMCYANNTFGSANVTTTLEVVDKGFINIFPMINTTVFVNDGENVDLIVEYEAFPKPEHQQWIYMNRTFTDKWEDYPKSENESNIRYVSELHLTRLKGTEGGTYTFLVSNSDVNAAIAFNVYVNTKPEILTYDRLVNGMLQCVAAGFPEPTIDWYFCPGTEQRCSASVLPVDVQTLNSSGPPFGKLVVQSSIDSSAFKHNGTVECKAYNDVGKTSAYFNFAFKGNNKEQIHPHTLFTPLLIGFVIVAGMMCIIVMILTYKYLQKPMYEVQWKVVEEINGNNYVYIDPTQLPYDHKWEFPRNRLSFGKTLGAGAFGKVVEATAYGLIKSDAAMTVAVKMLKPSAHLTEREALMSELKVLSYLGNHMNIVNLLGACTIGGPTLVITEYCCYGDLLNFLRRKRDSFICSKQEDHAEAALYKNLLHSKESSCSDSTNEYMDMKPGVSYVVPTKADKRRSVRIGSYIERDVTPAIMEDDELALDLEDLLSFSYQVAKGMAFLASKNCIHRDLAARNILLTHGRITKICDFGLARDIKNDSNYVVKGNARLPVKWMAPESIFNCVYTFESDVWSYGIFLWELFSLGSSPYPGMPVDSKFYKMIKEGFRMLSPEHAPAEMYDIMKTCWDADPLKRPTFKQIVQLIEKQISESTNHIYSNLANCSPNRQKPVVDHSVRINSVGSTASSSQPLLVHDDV
For assay [11] the target is unchanged. The following applies: at 1 µM.
Assay [12] has as its system Mast/stem cell growth factor receptor Kit (Homo sapiens), P10721 [D816V]. The following applies: at 0.1 µM.
For assay [13] the test system is unchanged. As to conditions: at 1 µM.
The subject of assay [14] is Mast/stem cell growth factor receptor Kit (Homo sapiens), P10721 [T670I]. As to conditions: at 0.1 µM.
Assay [15] shares this test system. As to conditions: at 1 µM.
Assay [16] deals with Mast/stem cell growth factor receptor Kit (Homo sapiens), P10721 [V560G]. The following applies: at 0.1 µM.
Sequence of Mast/stem cell growth factor receptor Kit (Homo sapiens), P10721 [V560G] (P10721 whole entry V560G): as the sequence (P10721 whole entry) above, with V560G counted along it
Assay [17] shares this test system. As to conditions: at 1 µM.
Assay [18] deals with Tyrosine-protein kinase Lck (Homo sapiens) (UniProt P06239). The following applies: at 0.1 µM.
The target is the same in assay [19]. The following applies: at 1 µM.
Assay [20] deals with Leukocyte tyrosine kinase receptor (Homo sapiens) (UniProt P29376). The following applies: at 0.1 µM.

Sequence of Mast/stem cell growth factor receptor Kit (Homo sapiens), P10721 [D816V] (P10721 whole entry D816V): as the sequence (P10721 whole entry) above, with D816V counted along it
Sequence of Mast/stem cell growth factor receptor Kit (Homo sapiens), P10721 [T670I] (P10721 whole entry T670I): as the sequence (P10721 whole entry) above, with T670I counted along it

Regarding `Nc1nc(-c2ccccn2)c(-c2ccc3ncccc3n2)s1`, the inhibition (usually the change of the read-out against control, counted positive when it falls) in assay [1] is 2.48%; in assay [2], 0.52%; in [3], 4.22%; in assay [4], -0.07%; in assay [5], 2%; in [6], -1.07%. Besides, the inhibition in assay [7] was -0.57%; in [8] it was 3.52%; in assay [9], 8.02%; in [10], 3.79%; in assay [11], 3.6%; in assay [12] it was 3.62%. Also, the inhibition is 4.08% in assay [13]; 4.81% in assay [14]; 3.16% in [15]; -2.5% in [16]; 2.06% in assay [17]; 0.48% in assay [18]. Besides, the inhibition stood at 0.19% in assay [19] and 2.47% in [20].
On to `NC(=O)c1cccc(Nc2nccc(Nc3cccc4[nH]ncc34)n2)c1`, for which the inhibition in [1] came out at 1.1%; in [3], 19.6%; in assay [4], 6.75%; in assay [5], 57%; in assay [6], 0.54%; in assay [7], 25.2%. Further, the inhibition in assay [8] was 16.1%; in assay [9], 63.1%; in assay [10], 48.5%; in assay [11], 91.1%; in [12], -2.32%; in assay [13], 14.6%. Moreover, the inhibition was -2.9% in assay [14]; 4.51% in assay [15]; 5.52% in [16]; 22.5% in assay [17]; 36.7% in assay [18]; 81.8% in assay [19]. Further, the inhibition in [20] worked out at 4.75%.
Consider `NC(=O)c1ccc(-c2nc(-c3ccccn3)c(-c3ccc4c(c3)OCO4)[nH]2)cc1`, for which the inhibition in [1] is 1.43%; in assay [2], 3.36%; in [3] it was 8.87%; in assay [4] it was 1.02%; in assay [5], 1.92%; in assay [6], -1.26%. For the same compound, the inhibition in [7] is 0.2%; in assay [8], 2.91%; in assay [9], 3.09%; in [10] it was 1.09%; in assay [11], 4.68%; in [12] it was 7.73%. Moreover, the inhibition in assay [13] is 5.29%; in assay [14], 0.05%; in [16], 1.28%; in [17], 6.23%; in [18], 2.19%; in assay [19] it was 4.07%. Moreover, the inhibition in assay [20] turned out to be 3.03%.
In the case of `CCn1c(-c2nonc2N)nc2cncc(C(=O)N3CC[C@H](N)C3)c21`, the inhibition is 1.18% in assay [1]; -1.1% in [2]; 22.4% in [3]; 0.61% in assay [4]; 1.25% in [5]; -0.95% in assay [6]. Further, the inhibition in [7] is -0.29%; in assay [8] it was 7.05%; in [9] it was 15.8%; in assay [10], 5.39%; in assay [11], 6.77%; in [12], 5.29%. Further, the inhibition in assay [13] is 5.73%; in assay [14] it was 3.35%; in assay [15] it was 3.02%; in [16], 2.5%; in assay [17], -1.61%; in [20], 4.31%.
In the case of `NS(=O)(=O)c1ccc(N/N=C2\C(=O)Nc3ccc(C(=O)NCCc4c[nH]cn4)cc32)cc1`, the inhibition in assay [1] was 3.56%; in assay [2] it was 5.75%; in assay [3], 0.16%; in [4] it was 2.27%; in assay [5], 2.46%; in [6], 0.03%. Also, the inhibition in [7] was 3.43%; in assay [8], 12.9%; in assay [9], 43.3%; in assay [10], 5.68%; in assay [11] it was 7.76%; in [12] it was 3.86%. The inhibition in assay [13] was 6.74%; in assay [14] it was 3.65%; in assay [15] it was 4%; in assay [16] it was -1.9%; in [17] it was 3.01%; in assay [18] it was 4.09%. The inhibition in [19] was 9.31%; in assay [20], 5.2%.
With `CNC(=O)c1cncc(/C=C/c2c(Cl)cccc2Cl)c1`, the inhibition in assay [1] is -1.73%; in [2], 2.61%; in assay [3], 2.48%; in [4], 1.58%; in [5] it was 2.6%; in [6], -4.61%. The inhibition in assay [7] is -3.71%; in [8], 6.02%; in [9] it was 13.1%; in [10], 5.81%; in [11] it was 33.4%; in [12], 2.74%. Moreover, the inhibition in assay [13] was 1.88%; in [14] it was 0.36%; in [15], 0.46%; in assay [16], -1.49%; in assay [17] it was 10.9%; in [18], 1.21%. Further, the results for the inhibition in assay [19] and in assay [20] were 9.89% and 3.47%, respectively.
